# In the supplement of paper PMC10849652:
# About 8,800 targets were measured; listed, in parts, are those with a hit and a random draw of the rest. About 0.5% of all pairs of compound and target were hits. Unmarked numbers belong to inactive results.
# Compound: CC[C@@H]1C(=O)N(C)c2cnc(Nc3ccc(C(=O)NC4CCN(C)CC4)cc3OC)nc2N1C1CCCC1
# Test: log2 fold change, soluble protein after heating vs DMSO (PISA); higher = thermal stabilisation; K562 lysate, 10 uM; active = over 0.2 and 3.5 SD of the protein, either way, in both replicates (recomputed)
# How it was run: (§1)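 K562 pellets were dounce-homogenised in PBS pH 7.4 containing 1 mM MgCl2, and the crude extract, at 1 mg/mL protein, was exposed to 10 μM compound for 30 min. Aliquots were heated for 3 min across 48°C-58°C, pooled, brought to 0.5% NP-40 at 4°C and spun at 21,000xg for 90 min, with the supernatant taken as soluble protein. TMTpro 16plex LC-MS/MS with equalised channel sums quantified that protein. Values are log-two fold changes in thermal stability relative to solvent controls, taken from duplicates.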
# Chain of UniProt O95239 (O95239 whole entry, looked up): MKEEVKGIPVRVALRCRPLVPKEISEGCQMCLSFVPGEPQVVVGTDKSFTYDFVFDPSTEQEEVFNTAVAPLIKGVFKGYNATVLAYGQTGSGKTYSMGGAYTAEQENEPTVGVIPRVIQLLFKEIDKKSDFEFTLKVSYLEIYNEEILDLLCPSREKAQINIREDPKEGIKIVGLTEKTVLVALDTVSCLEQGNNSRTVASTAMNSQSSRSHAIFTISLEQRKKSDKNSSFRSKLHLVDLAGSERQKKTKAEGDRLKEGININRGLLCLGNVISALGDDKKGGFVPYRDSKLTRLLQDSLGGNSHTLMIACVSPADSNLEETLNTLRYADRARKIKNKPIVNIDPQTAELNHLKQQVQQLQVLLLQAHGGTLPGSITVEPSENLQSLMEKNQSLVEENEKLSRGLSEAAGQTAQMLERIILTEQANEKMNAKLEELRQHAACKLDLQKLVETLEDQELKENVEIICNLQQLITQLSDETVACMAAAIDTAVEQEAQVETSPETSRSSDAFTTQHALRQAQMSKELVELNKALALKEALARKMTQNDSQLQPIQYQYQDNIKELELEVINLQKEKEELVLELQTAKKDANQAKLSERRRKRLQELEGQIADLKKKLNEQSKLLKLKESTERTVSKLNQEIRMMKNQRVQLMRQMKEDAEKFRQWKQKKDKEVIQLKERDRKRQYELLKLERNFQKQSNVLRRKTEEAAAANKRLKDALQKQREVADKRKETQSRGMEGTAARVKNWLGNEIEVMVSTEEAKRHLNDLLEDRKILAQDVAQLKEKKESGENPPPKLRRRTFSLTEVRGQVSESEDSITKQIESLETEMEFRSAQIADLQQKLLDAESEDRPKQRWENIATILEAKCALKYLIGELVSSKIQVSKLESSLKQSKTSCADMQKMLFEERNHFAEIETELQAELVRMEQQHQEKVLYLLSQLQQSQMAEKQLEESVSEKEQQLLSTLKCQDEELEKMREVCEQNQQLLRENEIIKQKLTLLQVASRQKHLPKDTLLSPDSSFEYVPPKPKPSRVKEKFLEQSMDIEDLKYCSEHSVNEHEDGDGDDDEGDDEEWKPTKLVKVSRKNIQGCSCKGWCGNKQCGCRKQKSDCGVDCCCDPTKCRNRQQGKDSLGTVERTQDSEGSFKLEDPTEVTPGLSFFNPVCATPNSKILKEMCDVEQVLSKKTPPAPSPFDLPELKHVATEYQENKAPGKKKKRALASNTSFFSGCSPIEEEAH
# Chain of UniProt Q9Y6R4 (Q9Y6R4 whole entry, looked up): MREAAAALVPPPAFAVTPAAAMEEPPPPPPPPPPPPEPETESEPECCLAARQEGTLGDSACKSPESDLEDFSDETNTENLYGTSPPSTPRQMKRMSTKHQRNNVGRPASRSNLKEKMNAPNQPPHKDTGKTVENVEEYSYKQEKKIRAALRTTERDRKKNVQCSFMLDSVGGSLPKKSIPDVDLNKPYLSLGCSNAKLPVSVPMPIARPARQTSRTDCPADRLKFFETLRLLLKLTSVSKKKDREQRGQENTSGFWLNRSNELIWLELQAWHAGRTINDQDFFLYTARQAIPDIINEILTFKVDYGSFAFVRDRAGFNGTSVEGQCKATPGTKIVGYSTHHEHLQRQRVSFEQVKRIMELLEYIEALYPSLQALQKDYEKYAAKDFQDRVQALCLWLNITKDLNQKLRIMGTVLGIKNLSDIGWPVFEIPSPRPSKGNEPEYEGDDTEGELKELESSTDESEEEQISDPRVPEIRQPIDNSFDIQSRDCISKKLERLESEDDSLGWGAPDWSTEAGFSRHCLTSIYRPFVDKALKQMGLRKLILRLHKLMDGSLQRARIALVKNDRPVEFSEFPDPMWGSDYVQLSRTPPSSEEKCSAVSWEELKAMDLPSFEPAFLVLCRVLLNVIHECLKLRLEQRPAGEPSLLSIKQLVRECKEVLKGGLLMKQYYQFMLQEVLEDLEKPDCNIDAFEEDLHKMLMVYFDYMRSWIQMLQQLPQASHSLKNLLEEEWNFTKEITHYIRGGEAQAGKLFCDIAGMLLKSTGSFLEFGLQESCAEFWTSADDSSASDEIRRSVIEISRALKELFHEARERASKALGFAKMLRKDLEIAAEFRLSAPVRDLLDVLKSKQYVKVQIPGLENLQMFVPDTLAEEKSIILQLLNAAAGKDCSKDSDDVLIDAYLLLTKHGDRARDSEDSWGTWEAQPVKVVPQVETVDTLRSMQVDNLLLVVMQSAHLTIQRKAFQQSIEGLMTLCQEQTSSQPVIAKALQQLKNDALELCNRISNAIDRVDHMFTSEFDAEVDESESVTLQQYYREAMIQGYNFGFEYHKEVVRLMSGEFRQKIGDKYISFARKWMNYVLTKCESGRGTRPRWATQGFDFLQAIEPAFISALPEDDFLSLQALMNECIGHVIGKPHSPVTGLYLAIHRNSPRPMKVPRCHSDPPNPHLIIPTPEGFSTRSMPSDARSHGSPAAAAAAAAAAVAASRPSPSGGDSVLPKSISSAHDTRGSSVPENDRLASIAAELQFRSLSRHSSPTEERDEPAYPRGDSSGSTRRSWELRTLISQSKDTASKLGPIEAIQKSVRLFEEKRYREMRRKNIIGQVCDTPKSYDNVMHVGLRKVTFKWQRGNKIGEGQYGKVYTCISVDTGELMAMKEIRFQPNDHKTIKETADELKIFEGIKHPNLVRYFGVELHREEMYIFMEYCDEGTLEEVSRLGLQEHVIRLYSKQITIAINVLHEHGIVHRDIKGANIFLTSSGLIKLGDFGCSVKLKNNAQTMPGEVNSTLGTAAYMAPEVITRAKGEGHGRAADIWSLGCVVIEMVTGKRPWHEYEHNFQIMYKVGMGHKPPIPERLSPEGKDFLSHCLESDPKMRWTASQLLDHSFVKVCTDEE
# Chain of UniProt P27448 (P27448 whole entry, looked up): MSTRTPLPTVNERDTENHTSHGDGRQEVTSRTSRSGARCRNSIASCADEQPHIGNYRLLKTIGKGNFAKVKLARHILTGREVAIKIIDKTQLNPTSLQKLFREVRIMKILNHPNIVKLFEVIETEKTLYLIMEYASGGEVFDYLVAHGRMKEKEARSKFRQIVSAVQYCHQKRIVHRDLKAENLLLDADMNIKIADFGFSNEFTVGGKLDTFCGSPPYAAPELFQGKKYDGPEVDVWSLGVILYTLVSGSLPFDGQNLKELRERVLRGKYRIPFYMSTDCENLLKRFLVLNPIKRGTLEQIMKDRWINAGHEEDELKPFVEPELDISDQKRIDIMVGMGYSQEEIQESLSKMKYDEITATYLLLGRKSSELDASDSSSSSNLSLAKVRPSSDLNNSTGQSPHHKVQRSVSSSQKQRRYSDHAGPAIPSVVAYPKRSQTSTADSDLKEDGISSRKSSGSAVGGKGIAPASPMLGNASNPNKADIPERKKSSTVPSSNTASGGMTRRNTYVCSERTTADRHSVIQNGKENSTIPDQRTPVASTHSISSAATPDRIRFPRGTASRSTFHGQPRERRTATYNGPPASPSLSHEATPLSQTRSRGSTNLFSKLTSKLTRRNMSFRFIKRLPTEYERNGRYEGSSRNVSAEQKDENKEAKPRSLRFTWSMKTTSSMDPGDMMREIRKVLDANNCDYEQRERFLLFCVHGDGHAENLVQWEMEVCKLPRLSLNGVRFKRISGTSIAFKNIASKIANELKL
# Chain of UniProt P53671 (P53671 whole entry, looked up): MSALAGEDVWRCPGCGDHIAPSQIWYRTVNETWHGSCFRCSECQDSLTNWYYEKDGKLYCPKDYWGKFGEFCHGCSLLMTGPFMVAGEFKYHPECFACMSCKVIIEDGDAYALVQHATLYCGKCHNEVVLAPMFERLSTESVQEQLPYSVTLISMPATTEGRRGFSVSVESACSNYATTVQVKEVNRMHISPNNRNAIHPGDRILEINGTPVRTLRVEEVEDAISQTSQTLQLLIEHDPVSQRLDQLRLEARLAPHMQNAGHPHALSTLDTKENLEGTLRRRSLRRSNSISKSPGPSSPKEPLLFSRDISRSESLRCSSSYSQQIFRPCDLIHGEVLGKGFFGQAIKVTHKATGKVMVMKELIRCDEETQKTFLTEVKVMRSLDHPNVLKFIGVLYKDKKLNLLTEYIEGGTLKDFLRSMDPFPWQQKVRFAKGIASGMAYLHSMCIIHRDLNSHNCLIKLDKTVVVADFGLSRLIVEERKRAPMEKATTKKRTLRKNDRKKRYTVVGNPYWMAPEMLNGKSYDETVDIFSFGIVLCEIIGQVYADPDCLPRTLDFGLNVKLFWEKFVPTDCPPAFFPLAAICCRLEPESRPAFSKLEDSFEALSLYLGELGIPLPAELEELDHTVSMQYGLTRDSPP
# Chain of UniProt P40692 (P40692 whole entry, looked up): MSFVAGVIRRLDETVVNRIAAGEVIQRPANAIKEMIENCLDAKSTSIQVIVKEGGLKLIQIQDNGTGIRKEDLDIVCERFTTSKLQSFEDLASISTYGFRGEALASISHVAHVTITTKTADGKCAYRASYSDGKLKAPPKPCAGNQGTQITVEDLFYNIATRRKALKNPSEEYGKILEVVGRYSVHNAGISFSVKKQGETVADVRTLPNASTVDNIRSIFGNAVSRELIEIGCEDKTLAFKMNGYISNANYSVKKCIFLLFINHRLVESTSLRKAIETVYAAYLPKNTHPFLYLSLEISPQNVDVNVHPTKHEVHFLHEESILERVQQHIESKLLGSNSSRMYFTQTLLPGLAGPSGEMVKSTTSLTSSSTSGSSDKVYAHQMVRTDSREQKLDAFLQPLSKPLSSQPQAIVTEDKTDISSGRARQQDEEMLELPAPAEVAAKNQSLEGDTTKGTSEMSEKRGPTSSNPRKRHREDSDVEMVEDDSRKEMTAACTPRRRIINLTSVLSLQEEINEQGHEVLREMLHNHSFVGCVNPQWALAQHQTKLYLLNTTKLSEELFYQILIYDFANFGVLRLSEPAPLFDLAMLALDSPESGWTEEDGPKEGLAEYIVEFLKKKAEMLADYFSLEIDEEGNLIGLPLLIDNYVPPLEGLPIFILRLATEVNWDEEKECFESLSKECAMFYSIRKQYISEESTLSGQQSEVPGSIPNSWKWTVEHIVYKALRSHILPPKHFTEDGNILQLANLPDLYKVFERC
row,Target,log2 fold change
1,MED16 (UniProt Q9Y2X0),-0.04
2,LAP3 (UniProt P28838),0.195
3,LUZP1 (UniProt Q86V48),0.086
4,KSR1 (UniProt Q8IVT5),-0.009
5,LTN1 isoform 3 (UniProt O94822),-0.06
6,MAP2K3 isoform 3 (UniProt P46734),-0.125
7,MRPL46 (UniProt Q9H2W6),0.115
8,MCU (UniProt Q8NE86),-0.085
9,KIF14 (UniProt Q15058),0.052
10,KIF15 (UniProt Q9NS87),-0.018
11,MAP3K4 (UniProt Q9Y6R4),0.145
12,LIMS1 isoform 3 (UniProt P48059),0.008
13,KIF11 (UniProt P52732),-0.011
14,KIFC1 (UniProt Q9BW19),0.006
15,MAT2B (UniProt Q9NZL9),-0.019
16,MFF isoform 2 (UniProt Q9GZY8),0.032
17,KPNA2 (UniProt P52292),-0.037
18,MED8 isoform 2 (UniProt Q96G25),-0.051
19,MAPK8 isoform 3 (UniProt P45983),-0.123
20,MGST3 (UniProt O14880),0.078

row,Target,log2 fold change
1,KIF4A (UniProt O95239),-0.021
2,MPP1 (UniProt Q00013),0.001
3,MAP4 (UniProt E7EVA0),0.125
4,LARS2 (UniProt Q15031),-0.103
5,LIMK2 isoform 3 (UniProt P53671),-0.173
6,KPNA4 (UniProt O00629),0.048
7,MAP7D3 (UniProt Q8IWC1),-0.056
8,METTL7A (UniProt Q9H8H3),-0.022
9,LYN (UniProt P07948),-0.067
10,LUC7L (UniProt Q9NQ29),-0.072
11,LYSMD3 (UniProt Q7Z3D4),0.074
12,KRR1 (UniProt Q13601),0.065
13,METTL2A (UniProt Q96IZ6),-0.046
14,MARK3 (UniProt P27448),0.038
15,MLH1 (UniProt P40692),0.013
16,KLC2 (UniProt Q9H0B6),-0.043
17,MCCC1 (UniProt Q96RQ3),0.005
18,MAPK3 (UniProt P27361),0.01
19,MITD1 (UniProt Q8WV92),0.013

# Compound: CC[C@@H]1C(=O)N(C)c2cnc(Nc3ccc(C(=O)N[C@H]4CC[C@H](N5CCN(CC6CC6)CC5)CC4)cc3OC)nc2N1C(C)C [volasertib]
# Test: as above
# How it was run: as §1
row,Target,log2 fold change
1,MED16 (UniProt Q9Y2X0),-0.036
2,LAP3 (UniProt P28838),0.054
3,LUZP1 (UniProt Q86V48),-0.015
4,KSR1 (UniProt Q8IVT5),0.016
5,LTN1 isoform 3 (UniProt O94822),-0.041
6,MAP2K3 isoform 3 (UniProt P46734),0.07
7,MRPL46 (UniProt Q9H2W6),0.044
8,MCU (UniProt Q8NE86),-0.033
9,KIF14 (UniProt Q15058),-0.071
10,KIF15 (UniProt Q9NS87),-0.053
11,MAP3K4 (UniProt Q9Y6R4),0.167
12,LIMS1 isoform 3 (UniProt P48059),0.024
13,KIF11 (UniProt P52732),-0.024
14,KIFC1 (UniProt Q9BW19),-0.084
15,MAT2B (UniProt Q9NZL9),-0.006
16,MFF isoform 2 (UniProt Q9GZY8),-0.014
17,KPNA2 (UniProt P52292),-0.051
18,MED8 isoform 2 (UniProt Q96G25),-0.003
19,MAPK8 isoform 3 (UniProt P45983),-0.02
20,MGST3 (UniProt O14880),0.076

row,Target,log2 fold change
1,KIF4A (UniProt O95239),-0.055
2,MPP1 (UniProt Q00013),-0.029
3,MAP4 (UniProt E7EVA0),-0.021
4,LARS2 (UniProt Q15031),-0.081
5,LIMK2 isoform 3 (UniProt P53671),-0.002
6,KPNA4 (UniProt O00629),0.026
7,MAP7D3 (UniProt Q8IWC1),0.018
8,METTL7A (UniProt Q9H8H3),0.226
9,LYN (UniProt P07948),-0.134
10,LUC7L (UniProt Q9NQ29),0.028
11,LYSMD3 (UniProt Q7Z3D4),0.056
12,KRR1 (UniProt Q13601),-0.015
13,METTL2A (UniProt Q96IZ6),-0.015
14,MARK3 (UniProt P27448),0.042
15,MLH1 (UniProt P40692),-0.002
16,KLC2 (UniProt Q9H0B6),-0.074
17,MCCC1 (UniProt Q96RQ3),-0.034
18,MAPK3 (UniProt P27361),-0.011
19,MITD1 (UniProt Q8WV92),-0.07
